Assay outcomes: PubChem BioAssay, several laboratories
MCL1-BIM inh = inhibitors of MCL1 binding to BIM-BH3, primary screen, biochemical, fluorescence polarization. AID 2057, 2009. inhibition, % at 10.9 µM. actives 0.68% (n = 320,000). Induced myeloid leukemia cell differentiation protein Mcl-1 (Homo sapiens), Q07820. GST-MCL1 / FITC-Bim-BH3 fluorescence polarization;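 active = inhibition above the mean inhibition of all tested compounds plus 3 SD, set per campaign, cut at about 40% in these data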;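 note: 0% = DMSO wells and 100% = unlabeled Bim-BH3 peptide control; higher means more loss of mP so more displacement of Bim peptide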
Target sequence (Q07820 whole entry, looked up): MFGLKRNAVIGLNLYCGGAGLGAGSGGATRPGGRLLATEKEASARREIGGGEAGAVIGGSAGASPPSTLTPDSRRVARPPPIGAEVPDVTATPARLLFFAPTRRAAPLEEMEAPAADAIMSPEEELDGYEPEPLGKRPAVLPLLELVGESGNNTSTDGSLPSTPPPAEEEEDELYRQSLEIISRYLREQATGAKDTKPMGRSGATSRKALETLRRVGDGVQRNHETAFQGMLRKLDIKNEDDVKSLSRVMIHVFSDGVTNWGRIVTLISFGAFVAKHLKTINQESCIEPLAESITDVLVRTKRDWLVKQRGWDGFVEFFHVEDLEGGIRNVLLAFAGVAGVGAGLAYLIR
MEX-5 binding = MEX-5 zinc finger RNA-binding disruptors – biochemical, C. elegans, fluorescence polarization, MLPCN library, primary screen. actives 0.38% (n = 300,000). MEX-5/FITC-TCR2 RNA binding; active compounds read low. Zinc finger protein mex-5 (Caenorhabditis elegans), Q9XUB2. activity score (negative = inhibition of binding), % at 10 µM;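 active = inhibition past about -25% in most replicates, and total fluorescence under double the plate's negative control median, limit read from the data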;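 note: 0% = DMSO and -100% = 5 µM competing unlabeled TCR2 RNA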
eLon inh = inhibitors of E. coli Lon protease, primary screen, biochemical, fluorescence polarization. actives 0.42% (n = 360,000). purified E. coli Lon protease. inhibition, % at 7.94 µM. P0A9M0. AID 602123, 2011; in the data active = inhibition above about 13%, passing the limit was not always enough;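 note: 0% = enzyme with probe and DMSO and 100% = no enzyme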
GLD-1 TGE inh = GLD-1/TGE RNA complex disruptors, primary screen, biochemical, fluorescence polarization | inhibition, % at 5.96 µM | actives 0.44% (n = 320,000) | Female germline-specific tumor suppressor gld-1 (Caenorhabditis elegans), Q17339 | purified GLD-1 + fluorescein TGE RNA;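 active = percent inhibition above a per-plate cutoff, the plate mean of test compounds plus 3 SD, cut at about 30% in these data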;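 note: 0% = DMSO wells with GLD-1 and probe and 100% = wells lacking GLD-1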
EBV gp42 inh = Epstein-Barr virus gp42 inhibitors, primary screen, biochemical, uHTS, fluorescence polarization; Glycoprotein 42 (Epstein-Barr virus (strain AG876)), Q1HVG2; AID 1085, 2008; actives 0.42% (n = 220,000); inhibition, % (tested at 21.74 µM); Fluorescence polarization binding assay, mP read-out; in the data active = inhibition above about 50%
BCLXL inh = inhibitors of human Bcl-xL, primary screen, biochemical, fluorescence polarization, HTS; Bcl-2-like protein 1 (Homo sapiens), Q07817; GST-Bcl-xL / FITC-Bim BH3 peptide fluorescence polarization; inhibition, % at 10.9 µM; actives 0.7% (n = 320,000);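 active = inhibition above the mean of all tested compounds plus 3 SD, cutoff set per campaign, cut at about 30% in these data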;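 note: 0% = DMSO wells and 100% = unlabeled Bim-BH3 peptide competitor; inhibitors lower millipolarization by displacing the labeled peptide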
Target sequence (Q07817 whole entry, looked up): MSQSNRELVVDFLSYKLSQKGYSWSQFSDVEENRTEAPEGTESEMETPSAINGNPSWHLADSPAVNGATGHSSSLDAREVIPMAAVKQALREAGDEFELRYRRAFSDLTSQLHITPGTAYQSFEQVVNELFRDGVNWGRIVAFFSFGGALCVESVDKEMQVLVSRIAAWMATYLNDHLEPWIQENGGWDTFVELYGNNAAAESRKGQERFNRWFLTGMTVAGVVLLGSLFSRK
* marks the source's active call; other numbers are inactive results. A selection: hits, their analogues and other compounds. The true share with any hit is near 1.5%.

What do the screens show for `O=C(O)c1cc(S(=O)(=O)N2CC=C(c3ccccc3)CC2)ccc1O`?
MCL1-BIM inh: 5.5; eLon inh: -7.2; GLD-1 TGE inh: 2.1; BCLXL inh: 1.8

How did N#C/C(=C(/O)c1ccco1)c1nc2ccccc2s1 do in these assays?
MCL1-BIM inh: 7.4; MEX-5 binding: -2.8; eLon inh: -9.5; GLD-1 TGE inh: -5.1; EBV gp42 inh: 0.3; BCLXL inh: 4.9

What do the screens show for `COc1cccc(/C=C/C(=O)OCC(=O)Nc2ccc(Cl)cn2)c1`?
MCL1-BIM inh: 8.1; MEX-5 binding: 4.5; eLon inh: 13.9*; GLD-1 TGE inh: -4.9; EBV gp42 inh: -17.5; BCLXL inh: 0.2

Results for CCOC(=O)c1cc2c(=O)n3ccccc3nc2n(CCOC)c1=NC(=O)c1ccncc1 ?
MCL1-BIM inh: 3.5; MEX-5 binding: -0.5; eLon inh: 1.0; GLD-1 TGE inh: 3.1; EBV gp42 inh: -4.5; BCLXL inh: 6.2

Results for CCn1c2ccc(Cl)cc2c2nc3ccccc3nc21 ?
MCL1-BIM inh: -8.8; MEX-5 binding: 0.4; GLD-1 TGE inh: 11.7; EBV gp42 inh: -1.9; BCLXL inh: 3.1

What do the screens show for `CCCCN1C(=O)/C(=C2/Sc3ccc(OC)cc3N2CC)SC1=S`?
MCL1-BIM inh: 6.3; MEX-5 binding: -25.7*; eLon inh: -2.4; GLD-1 TGE inh: -3.2; BCLXL inh: 2.0

Results for Cc1cn([C@H]2C[C@H](O)[C@@H](CCC(=O)NCc3ccc(N(C)C)cc3)O2)c(=O)[nH]c1=O ?
eLon inh: -0.8

What do the screens show for `Cc1ccc(/C=N/NC(=O)CNC(=O)c2cccc([N+](=O)[O-])c2C)o1`?
MCL1-BIM inh: -4.5; MEX-5 binding: -2.2; eLon inh: 2.4; GLD-1 TGE inh: 2.4; EBV gp42 inh: 8.8; BCLXL inh: 9.1

What do the screens show for `O=C(Nc1cccc(Cl)c1)c1cc(N=Nc2ccc([N+](=O)[O-])cc2Cl)ccc1O`?
MCL1-BIM inh: 6.3; MEX-5 binding: 0.2; eLon inh: 5.5; GLD-1 TGE inh: -6.3; EBV gp42 inh: 79.0*; BCLXL inh: 1.1

Results for COc1cccc(C(O)c2ncc(-c3cccc4ccccc34)[nH]2)c1 (stereo not drawn) ?
eLon inh: -2.7

What do the screens show for `CCCCC(Sc1nc(N)c(NC(=O)c2ccco2)c(=O)[nH]1)C(=O)O` (stereo not drawn)?
MCL1-BIM inh: 37.8; MEX-5 binding: 1.0; eLon inh: 2.5; GLD-1 TGE inh: 23.8; BCLXL inh: 31.1*

How did O=C(CC1C(=O)NCCN1Cc1ccc(Cl)c(F)c1)NC1CCC1 (stereo not drawn) do in these assays?
MCL1-BIM inh: 8.4; MEX-5 binding: -1.8; eLon inh: -8.6; GLD-1 TGE inh: 5.3; BCLXL inh: 19.7

What do the screens show for `Cc1ccc(S(=O)(=O)NCC(=O)NCC(=O)N2CCN(c3ncccn3)CC2)cc1C`?
MCL1-BIM inh: 6.3; MEX-5 binding: 2.9; eLon inh: -8.5; GLD-1 TGE inh: -8.5; EBV gp42 inh: 1.8; BCLXL inh: 3.5

Results for COc1ccccc1/C=N/N1C(=O)c2cccc3cccc(c23)C1=O ?
MCL1-BIM inh: 36.2; MEX-5 binding: -2.5; eLon inh: -3.2; GLD-1 TGE inh: 2.8; EBV gp42 inh: 37.2; BCLXL inh: 43.4*

What do the screens show for `Cc1cc(O)ccc1C1(c2ccc(O)cc2C)OC(=O)c2ccccc21`?
MCL1-BIM inh: 7.5; MEX-5 binding: -0.1; eLon inh: -10.8; GLD-1 TGE inh: 6.6; EBV gp42 inh: -1.2; BCLXL inh: 5.6

Results for CC1CCN(C(=O)c2ccc3c(c2)NC(=O)/C(=C/c2ccccc2)S3)CC1 ?
MCL1-BIM inh: 4.2; MEX-5 binding: 2.8; eLon inh: 3.0; GLD-1 TGE inh: -1.1; BCLXL inh: 3.4

How did COc1ccc(C2=CC3=C(Br)C(=O)C(C)(OC(=O)C4CCCC4)C(=O)C3=CO2)cc1 (stereo not drawn) do in these assays?
MCL1-BIM inh: 42.2*; MEX-5 binding: inconclusive; eLon inh: -5.7; GLD-1 TGE inh: 8.7; EBV gp42 inh: -14.4; BCLXL inh: 31.1*

What do the screens show for `O=C(COC(=O)c1ccc[n+]([O-])c1)Nc1ccc(Cl)cc1[N+](=O)[O-]`?
MCL1-BIM inh: 4.8; eLon inh: 11.7; GLD-1 TGE inh: -0.3; BCLXL inh: 6.1

What do the screens show for `COc1cccc(NC(=O)CN(C)C(=O)c2cc3c(s2)CCCC3)c1`?
MCL1-BIM inh: -5.1; eLon inh: -1.9; GLD-1 TGE inh: 4.2; BCLXL inh: -0.3

How did Cc1n[nH]c(=S)c2nn(-c3cccc(Cl)c3)c(C)c12 do in these assays?
MEX-5 binding: -31.6*; EBV gp42 inh: -21.4

Results for Cc1cnc(NC(=O)CC(C)c2ccccc2)s1 (stereo not drawn) ?
MCL1-BIM inh: -6.7; MEX-5 binding: -0.5; eLon inh: 5.9; GLD-1 TGE inh: 2.1; BCLXL inh: 4.7

What do the screens show for `Cc1cccn2c(=O)c3cc(C(=O)NCCCn4ccnc4)n(C)c3nc12`?
MCL1-BIM inh: 46.8*; MEX-5 binding: -19.9; eLon inh: 2.4; GLD-1 TGE inh: 5.4; EBV gp42 inh: 39.3; BCLXL inh: 44.4*

What do the screens show for `COc1ccc(N2C(=O)[C@@H]3[C@H](C2=O)[C@H](C(=O)c2ccc(OC(C)=O)cc2)N2N=CC=C[C@@H]32)cc1`?
MCL1-BIM inh: 1.6; MEX-5 binding: 3.6; GLD-1 TGE inh: 2.4; EBV gp42 inh: -13.0; BCLXL inh: 6.7

Results for CC1=CC(C)(C)Nc2ccc(OC(=O)CN3C(=O)c4cccc5cccc(c45)C3=O)cc21 ?
MCL1-BIM inh: 36.0; MEX-5 binding: -1.4; eLon inh: 10.2; GLD-1 TGE inh: 28.1; EBV gp42 inh: -10.4; BCLXL inh: 36.0*

How did CC(=O)c1cccc(S(=O)(=O)N2CCn3cccc3C2C)c1 (stereo not drawn) do in these assays?
MCL1-BIM inh: 40.1*; eLon inh: -4.0; GLD-1 TGE inh: 16.7; BCLXL inh: 33.2*

How did COc1ccc(C(=O)O)cc1S(=O)(=O)Nc1ccccc1-c1ccccc1 do in these assays?
MCL1-BIM inh: -6.3; MEX-5 binding: 0.0; eLon inh: 8.6; GLD-1 TGE inh: 6.0; BCLXL inh: -0.1

What do the screens show for `CCOC(=O)c1cc(-c2ccccc2C)n(CC2CC(c3cccc([N+](=O)[O-])c3)=NO2)n1` (stereo not drawn)?
MCL1-BIM inh: -1.2; eLon inh: 5.9; GLD-1 TGE inh: 4.4; BCLXL inh: 1.9

How did CCNC(=O)C1CCCN(C(=O)c2ccc(C)c(F)c2)CC1 (stereo not drawn) do in these assays?
eLon inh: 1.4

How did Oc1ccc(Nc2nc(-c3ccc4ccccc4c3)cs2)cc1 do in these assays?
MCL1-BIM inh: 4.1; MEX-5 binding: -0.9; eLon inh: 5.0; GLD-1 TGE inh: 6.0; EBV gp42 inh: -4.0; BCLXL inh: 3.1

What do the screens show for `CNC(=S)N1N=C(c2ccc(Br)cc2)CC1c1ccc(Br)cc1` (stereo not drawn)?
MCL1-BIM inh: 0.9; MEX-5 binding: 1.6; eLon inh: -3.7; GLD-1 TGE inh: 4.2; EBV gp42 inh: 1.7; BCLXL inh: 4.6
